This note sets out measurements from PubChem BioAssay (NCI).

Test systems include T-47D breast; BT-549 breast; MDA-MB-435 melanoma; SW-620 colon; MCF7 breast; HCC-2998 colon; KM12 colon; HCT-116 colon.
Test in all cases: NCI-60 one-dose screen, 48 h (100 = growth as untreated, 0 = no growth, -100 = all killed)
Holding throughout (settings): 10 µM unless noted

About 83,000 compounds went through this panel and 20% of them were active in at least one assay; those are over-represented in the sample as a whole.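 Testing used 96-well plates and a 48-hour single-concentration exposure. Example: -40 means 40% of the starting cells died.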 Values without a mark were called inactive. Calls of active or inactive are those of the source. How the source made its calls: active means growth percent below 10; inactive means the rest.

Consider `COc1cc(C2CC(=O)Nc3c2cnn3C)cc(OC)c1OC` (stereo not drawn), for which the growth in the assay on T-47D breast is 96.1%; in the assay with BT-549 breast, 99.4%; in the assay with MDA-MB-435 melanoma, 105%; in the assay on SW-620 colon, 108%; in the assay on MCF7 breast it was 97.1%; in the assay on HCC-2998 colon it was 108%. In addition, the growth in the assay with KM12 colon was 105%.

For the compound `Cc1ccc(Nc2cc(Cl)c([N+](=O)[O-])cc2[N+](=O)[O-])cc1`, the growth is 1.27% (active) with T-47D breast; 31.3% in the assay on BT-549 breast; 10.2% with MDA-MB-435 melanoma; 9.72% (active) in the assay on SW-620 colon; 25.9% in the assay with MCF7 breast; 7.86% (active) in the assay with HCT-116 colon. For the same compound, the growth was 42.4% in the assay on HCC-2998 colon and 45.9% in the assay with KM12 colon.

Regarding `O=S1(=O)NCCCN1CCNc1nccc(-c2c(-c3cccc(O)c3)nc3sccn23)n1`, the growth is 78.3% with T-47D breast; 86% in the assay with BT-549 breast; 24.6% in the assay on MDA-MB-435 melanoma; 88% with SW-620 colon; 91.8% in the assay with MCF7 breast; 31% with HCT-116 colon. The figures for the growth in the assay with HCC-2998 colon and in the assay with KM12 colon were 108% and 102%, respectively.

`CC(C)C/C=C/C=C/C(=O)N[C@@H](CC(N)=O)C(=O)N[C@@H]1C(=O)N[C@H](c2ccc(O)cc2)C(=O)N[C@H](CCCN)C(=O)N[C@H]([C@@H](C)O)C(=O)N[C@H](c2ccc(O)cc2)C(=O)N[C@H](c2ccc(O)cc2)C(=O)N[C@H]([C@H](C)O)C(=O)N[C@H](Cc2ccccc2)C(=O)N[C@H](CCCN)C(=O)N[C@H](c2ccc(O[C@H]3O[C@@H](CO)[C@@H](O)[C@@H](O)[C@H]3O[C@@H]3O[C@H](CO)[C@H](O)[C@H](O)[C@@H]3O)cc2)C(=O)N[C@H]([C@H](C)O)C(=O)N[C@H](c2ccc(O)cc2)C(=O)NCC(=O)N[C@H](CC(C)C)C(=O)N[C@H](C)C(=O)N[C@H](c2ccc(O)c(Cl)c2)C(=O)O[C@@H]1C(N)=O`: the growth is 94.9% in the assay with T-47D breast; -2.76% (active) with BT-549 breast; 57.2% with MDA-MB-435 melanoma; 96.3% in the assay with SW-620 colon; 54.9% with MCF7 breast; 20.4% with HCT-116 colon. In addition, the growth with HCC-2998 colon was 104%; with KM12 colon, 44.3%.

Regarding `C/C(=N\NC(=O)CSc1nc2ccccc2c(=O)n1CCc1ccc(S(N)(=O)=O)cc1)c1ccc(Br)cc1`, the growth was 91.9% in the assay with T-47D breast; 93.9% in the assay with BT-549 breast; 78.3% in the assay with MDA-MB-435 melanoma; 77.3% in the assay on SW-620 colon; 80.5% in the assay on MCF7 breast; 41.2% in the assay on HCT-116 colon. In addition, the figures for the growth with HCC-2998 colon and with KM12 colon were 90.7% and 74.1%, respectively.

`COc1cc(C2CC(c3ccc(C)cc3)=NN2C=O)ccc1Oc1nc2c(c(=O)n(C)c(=O)n2C)n1C` (stereo not drawn): the growth in the assay on T-47D breast was 80%; in the assay with BT-549 breast, 97.9%; in the assay with MDA-MB-435 melanoma it was 62.7%; in the assay with SW-620 colon it was 102%; in the assay with MCF7 breast, 77.1%; in the assay on HCC-2998 colon, 86.6%. In addition, in the assay with KM12 colon, the growth is 77.9%.

Regarding `CCCCOC(=O)c1cc(O)c(O)c(O)c1`, the growth in the assay with T-47D breast is 61%; in the assay on BT-549 breast, 67.4%; in the assay with MDA-MB-435 melanoma it was 74.8%; in the assay on SW-620 colon, 80.2%; with MCF7 breast it was 84.9%; with HCT-116 colon, 64.9%. The growth is 92.5% in the assay on HCC-2998 colon and 69% with KM12 colon.

Regarding `CNC(=O)c1c(NC(=O)c2cccc(C(F)(F)F)c2)sc2c1CCC(=O)C2`, the growth with T-47D breast was -32.8% (active); in the assay with BT-549 breast it was -14.8% (active); in the assay with MDA-MB-435 melanoma, 4.37% (active); with SW-620 colon it was -17.8% (active); in the assay on MCF7 breast, 0.296% (active); in the assay on HCC-2998 colon, -33.3% (active). Further, in the assay on KM12 colon, the growth is -12.9% (active).

With `O=C1C(Cl)=C(Nc2cccc3ccccc23)C(=O)c2ccccc21`, the growth in the assay on T-47D breast was 34.3%; with BT-549 breast, 73.4%; in the assay on MDA-MB-435 melanoma, 55.9%; with MCF7 breast, 44%; in the assay with HCT-116 colon, 47.7%; in the assay with HCC-2998 colon, 103%.

Consider `COc1ccc(C(=O)OC2C(OC3C(O)COC(O[C@H]4C[C@H]5[C@@H]6CC=C7C[C@@H](O)CC[C@]7(C)[C@H]6CC[C@]5(C)[C@H]4[C@H](C)C(=O)CCC(C)C)C3OC(=O)C(C)C)OCC(O)C2O)cc1` (stereo partly drawn), for which the growth is -1.53% (active) with T-47D breast; 14.6% in the assay on BT-549 breast; -1.62% (active) in the assay on MDA-MB-435 melanoma; 3.21% (active) in the assay with MCF7 breast; 10.3% in the assay with HCT-116 colon; 59% in the assay on HCC-2998 colon. The growth in the assay on KM12 colon is 36.3%.

As for `CC1(C)CC(=O)c2cc3c(N)c(C(=O)Nc4ccc(Cl)cc4)sc3nc2C1`, the growth is 96.2% in the assay on T-47D breast; 125% with BT-549 breast; 109% in the assay on MDA-MB-435 melanoma; 109% with SW-620 colon; 103% in the assay with MCF7 breast; 116% in the assay with HCC-2998 colon. In addition, the growth with KM12 colon was 117%.

For `Clc1ccc(-c2cnc3c(-c4ccnc(N5CCNCC5)c4)cnn3c2)cc1`, the growth in the assay on T-47D breast was -55.6% (active); in the assay with BT-549 breast, 78.1%; in the assay on MDA-MB-435 melanoma, -51.1% (active); in the assay on MCF7 breast it was -63.4% (active); in the assay on HCT-116 colon it was -68.3% (active); in the assay with HCC-2998 colon it was -43% (active). The growth in the assay on KM12 colon was -3.73% (active).

Consider `O=c1c2cc(Cl)ccc2oc2ccc(OCCCCCN3CCCCC3)cc12`, for which the growth with T-47D breast was 60.1%; in the assay with BT-549 breast it was 64.6%; in the assay on MDA-MB-435 melanoma, -24% (active); in the assay with SW-620 colon, 33.7%; in the assay on MCF7 breast, 56.5%; in the assay with HCC-2998 colon it was 74.7%. Moreover, the growth with KM12 colon is 65%.

As for `CC1=CCC2C1CC=C(C)C(CC[C@H]1[C@@](C)(O)CCC3OC(C)(C)[C@H](OC(=O)c4ccccc4)CC[C@@]31C)C2(C)C` (stereo partly drawn), the growth with T-47D breast was 74.4%; in the assay with BT-549 breast it was 106%; with MDA-MB-435 melanoma, 86.8%; with SW-620 colon, 80%; in the assay with MCF7 breast, 74.9%; with HCC-2998 colon it was 97.9%. Also, the growth in the assay with KM12 colon was 98.9%.

For `CCN(CC)CC(=O)Nc1c(C)ccc(N)c1C`, the growth in the assay on T-47D breast was 96.6%; in the assay with BT-549 breast, 97.2%; in the assay on MDA-MB-435 melanoma it was 99.8%; with SW-620 colon, 104%; in the assay on MCF7 breast, 92.4%; in the assay on HCC-2998 colon it was 96.8%. Further, the growth with KM12 colon is 114%.

In the case of `O=C(Nc1ccc(-n2ccc3c(NC(=O)c4ccccc4)nccc32)cc1)c1ccc(N2CCOCC2)c(C(F)(F)F)c1`, the growth was 28.2% with T-47D breast; 28.5% in the assay on BT-549 breast; 33.6% in the assay with MDA-MB-435 melanoma; 30.5% in the assay with SW-620 colon; 23.2% in the assay on MCF7 breast; 40.8% with HCC-2998 colon. The growth in the assay with KM12 colon is 22.7%.

In the case of `O=C(NCCN1CCCC1)n1cc(-c2ccncc2)c(-c2cc(O)cc(Cl)c2)n1`, the growth with T-47D breast is 98%; with BT-549 breast it was 111%; in the assay on MDA-MB-435 melanoma, 57.3%; with SW-620 colon, 115%; in the assay with MCF7 breast it was 96.2%; in the assay on HCC-2998 colon it was 122%. The growth with KM12 colon was 108%.

On to `COc1cccc(/C=N\Nc2ccc([N+](=O)[O-])cn2)c1O`, for which the growth in the assay with T-47D breast is 30.1%; in the assay with BT-549 breast, 71.8%; in the assay on MDA-MB-435 melanoma it was 54.3%; with SW-620 colon, 38%; with HCT-116 colon, 8.72% (active); in the assay with HCC-2998 colon, 82.2%. Further, the growth in the assay on KM12 colon was 78.4%.

In the case of `CN(C)c1nc(-c2cccs2)n2nc(-c3ccc(Cl)cc3)cc2n1`, the growth in the assay with T-47D breast was 30.7%; in the assay with BT-549 breast it was 68.7%; with MDA-MB-435 melanoma, 63.1%; in the assay with SW-620 colon it was 56.8%; in the assay on MCF7 breast, 66.2%; in the assay with HCC-2998 colon it was 48.9%. Also, the growth in the assay on KM12 colon was 72.5%.

With `COc1nccc2c(Sc3ccccc3)nc(N)nc12`, the growth is 107% in the assay with T-47D breast; 85.9% in the assay on BT-549 breast; 110% in the assay with MDA-MB-435 melanoma; 109% with SW-620 colon; 91.9% with MCF7 breast; 106% in the assay with HCC-2998 colon. In addition, the growth with KM12 colon was 113%.

Regarding `CC(C)(C)c1cc(C[P+](c2ccccc2)(c2ccccc2)c2ccccc2)cc(C(C)(C)C)c1O`, the growth in the assay on T-47D breast is -4.23% (active); in the assay on BT-549 breast, -0.875% (active); in the assay on MDA-MB-435 melanoma, -38% (active); in the assay on MCF7 breast it was 3.43% (active); in the assay on HCT-116 colon it was 5.83% (active); in the assay on HCC-2998 colon it was 14.6%. Further, in the assay with KM12 colon, the growth was -38.6% (active).

With `Cc1ccc([C@H]2c3[nH]c4ccccc4c3C[C@H]3C(=O)N(CCCCCCC(=O)NO)CC(=O)N23)cc1`, the growth in the assay on T-47D breast was 19.5%; in the assay with BT-549 breast, 68%; with MDA-MB-435 melanoma, 38.3%; in the assay on MCF7 breast it was 35.5%; in the assay with HCT-116 colon, 15.8%; with HCC-2998 colon it was 55.6%. In addition, the growth in the assay on KM12 colon was 48.2%.

Consider `O=C(Nc1ccncc1)C(=O)c1cn(S(=O)(=O)c2cccc(Cl)c2F)c2ccccc12`, for which the growth is 74.2% with T-47D breast; 62.1% in the assay with BT-549 breast; 8.25% (active) in the assay on MDA-MB-435 melanoma; 59.6% with SW-620 colon; 35.2% in the assay on MCF7 breast; 66.4% in the assay with HCC-2998 colon. Besides, the growth in the assay on KM12 colon was 63.1%.

As to `COC(=O)[C@@H](Cc1c[nH]c2ccccc12)NC(=O)/C=C/c1ccccc1`, the growth with T-47D breast was 32.2%; in the assay with BT-549 breast, -0.499% (active); in the assay on MDA-MB-435 melanoma, -84.3% (active); in the assay on SW-620 colon, 27.5%; in the assay on MCF7 breast, 19.6%; with HCC-2998 colon, 66%. The growth in the assay with KM12 colon is 27.3%.

In the case of `C=CCN1C(=O)/C(=c2\sc3n(c2=O)C2C(NN=3)N(CC)C(=O)N2CC)c2ccccc21` (stereo not drawn), the growth in the assay on T-47D breast is 57.6%; with BT-549 breast, 25%; with MDA-MB-435 melanoma, -30.2% (active); in the assay on SW-620 colon it was 30.9%; with MCF7 breast, 16.6%; with HCC-2998 colon it was 4.46% (active). Moreover, the growth in the assay with KM12 colon was 20.1%.

For `CCCCOc1nc2ccccc2cc1/C=C/c1cc(/C=C/c2cc3ccccc3nc2OCCCC)n(-c2ccccc2)n1`, the growth with T-47D breast is 102%; in the assay with BT-549 breast, 93.2%; with MDA-MB-435 melanoma, 108%; with MCF7 breast it was 99.1%; in the assay with HCT-116 colon it was 93.1%; in the assay with HCC-2998 colon, 119%. Further, the growth in the assay on KM12 colon was 103%.

Turning to `CN(C)CCCn1c(=O)c2cc([N+](=O)[O-])ccc2c2cnc3[nH]ccc3c21`, the growth was 86.5% in the assay with T-47D breast; 68.7% in the assay with BT-549 breast; 67.7% in the assay on MDA-MB-435 melanoma; -12% (active) with MCF7 breast; 12.4% with HCT-116 colon; 60% in the assay with HCC-2998 colon. The growth in the assay with KM12 colon was 47.9%.
